Bioassay records from PubChem BioAssay.
CHX counter = Cycloheximide Counterscreen for Small Molecule Inhibitors of Shiga Toxin. cell reporter, cycloheximide protein synthesis inhibition counterscreen. max response, %. 300,000 compounds, 12% hits; in the data active means max response mostly above about 13%, no sharp cut-off; inactive means mostly below about 14%; further: read at 38.3 µM for the half of the compounds with a filed dose
Shiga inhibitor = A qHTS for Small Molecule Inhibitors of Shiga Toxin; inhibition, % at 38.7 µM; 290,000 compounds, 9.2% hits; Vero cells, Shiga toxin protein synthesis inhibition reporter; AID 2315, 2010; in the data active means inhibition mostly above about 28%, no sharp cut-off; inactive means mostly below about 43%
Pf growth 96h = Primary qHTS for delayed death inhibitors of the malarial parasite plastid, 96 hour incubation; 320,000 compounds, 6.9% hits; P. falciparum luciferase reporter growth, 96 h; Potency, µM (doses to about 28.7 µM), most hits filed as inhibitors
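Luminescence readout: decreased luciferase signal marks inhibited growth of reporter-expressing P. falciparum in infected red cells (2% hematocrit, 0.05% parasitemia final), exposed to compound two generations (96 h, 37 C, 5% CO2).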
NS1 inh = qHTS Assay for Inhibitors of Influenza NS1 Protein Function | AID 2326, 2010 | Potency, µM (series often up to 46.1 µM) | 270,000 compounds, 0.4% hits; calls by dose curve; further: actives are rising curves; nearly all actives have a fitted effect of over 50% in size
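Read-out: OD600 growth recovery of NS1-expressing budding yeast. Cells grown overnight at 30C in -URA glucose medium, washed, resuspended and diluted 1:100 in 2% galactose assay medium, pH 6.0. Same strain lacking NS1 served as positive control.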
Pf growth 48h = Primary qHTS for delayed death inhibitors of the malarial parasite plastid, 48 hour incubation; Potency, µM (titrated, usually from 28.7 µM), most hits filed as inhibitors; AID 504832, 2011; P. falciparum luciferase growth in erythrocytes, 48 h; 310,000 compounds, 5.9% hits
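Luciferase-expressing P. falciparum in infected erythrocytes (2% hematocrit, 0.1% parasitemia final) in RPMI 1640/0.5% Albumax were exposed to compound for 48 hours at 37 C, 5% CO2; growth read as luminescence.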
Numbers stand for hits; i = inactive; ? = inconclusive; nt = no result shown. In the library only some 21% were active in any assay of this set; here they are far more common. Unless noted, the call rests on the fitted dose curve; in most records, active means well fitted inhibition curve with a large enough effect; inconclusive means small, poorly fitted or top-dose-only effect, or another doubt; inactive means no such curve, though single readings can be large or run the other way.

SMILES	CHX counter	Shiga inhibitor	Pf growth 96h	NS1 inh	Pf growth 48h
CCCc1c(O)c2ccccc2[nH]c1=O	i	i	i	i	i
Cc1nc2sc3c(c2c(=N)n1N)CCCC3	i	i	10µM	i	i
N#Cc1ccccc1OCC(=O)NNC(=O)CNC(=O)c1cccc(Br)c1	nt	nt	i	nt	i
Cc1ccc(NC(=O)CCNS(=O)(=O)c2ccc3[nH]c(=O)oc3c2)cc1N(C)C	i	i	i	i	i
O=C(NCCS(=O)(=O)N1CCN(Cc2ccccc2)CC1)c1ccccc1	nt	nt	i	nt	i
O=C(Nc1ccc(F)cc1F)N1CCCC(c2nc(-c3ccc(F)cc3)no2)C1 (stereo unspecified)	22.6	i	i	i	i
CCn1c(=O)c([N+](=O)[O-])c(N2CCOCC2)c2ccccc21	i	i	10µM	i	i
CCCc1ncc(CN2CCCC(C(=O)Nc3ccc(-c4cccc(OC)c4)cc3)C2)cn1 (stereo unspecified)	20	i	?	i	?
Cc1ccc2[nH]c(=O)c(CN(Cc3cccnc3)C(=S)NCCCN(C)C)cc2c1	i	i	i	i	14.7µM
O=C(N/N=C/c1ccncc1)c1cc(-c2ccc(Br)s2)[nH]n1	32	i	12µM	i	?
FC(F)(F)C(F)(F)C(F)(F)C(F)(F)C(F)(F)C(F)(F)F	nt	nt	i	nt	i
Cc1nc(-c2cccc(S(=O)(=O)N3CCCC(C)C3)c2)cs1 (stereo unspecified)	i	i	i	i	i
CCn1cc(C(=O)NCCN(C)CCc2ccccc2)c(=O)c2cc(S(=O)(=O)N(C)C)ccc21	i	i	?	i	?
CCC(CC)C(=O)NCCCCc1ccccc1	i	i	i	i	i
COc1ccc(/C=C/C(=O)NCCCN2CCCC2)cc1	i	i	i	i	i
Cn1cccc1C(=O)N/N=C/c1c(Cl)cccc1Cl	63	61	i	i	nt
Cc1csc2nc(CSc3nc4ccccc4o3)cn12	53.1	70.6	i	i	i
CC(C)COP(=O)(c1ccc(N(C)C)cc1)C(O)c1ccccc1F (stereo unspecified)	i	i	i	i	i
CCn1cc(C=C2C(=O)N(C)C(=O)N(C)C2=O)c2ccccc21	i	nt	0.117µM	i	i
Cc1cc(C)cc(NC(=S)N2CCC(NC(=O)c3ccccc3C)CC2)c1	i	i	i	i	i
CCOC(=O)c1sc(NC(=O)Nc2ccccc2Cl)cc1C	69	113	i	i	i
COc1ccc(C(NC(C)=O)c2cc(Cl)c3cccnc3c2O)cc1 (stereo unspecified)	i	nt	?	i	?
COc1ccc(NC(=O)CS(=O)(=O)c2cn(CC(=O)N3CCOCC3)c3ccccc23)cc1	i	i	i	nt	i
O=Cc1ccc(Oc2cc(-c3ccccc3)nc(-c3ccccc3)n2)cc1	i	i	13µM	i	i
Cc1cc(C(=O)N2CCCC(C(=O)c3cc(F)ccc3F)C2)c(C)o1 (stereo unspecified)	i	i	?	i	i
SMILES	CHX counter	Shiga inhibitor	Pf growth 96h	NS1 inh	Pf growth 48h
CN(Cc1nc(-c2ccccc2)no1)C(=O)c1ccco1	i	i	i	i	i
CCCN=C(C)C1=C(O)c2ccccc2C1=O	107.4	83.9	i	i	i
CC(C)(C)C#CCn1c(/C=[N+](\[O-])C2CCCCC2)nc2ccccc21	i	i	i	i	i
Cc1nc(C#N)c(N/N=C/c2cccc(Cl)c2)o1	35.9	53.7	i	i	i
CCOc1ccccc1OCc1nn2c(COc3ccccc3)nnc2s1	i	i	?	i	i
O=S(=O)(CCSc1ccccn1)c1nc2ccccc2s1	20	i	1.7µM	i	?
NC(c1ccccc1)c1ccncc1 (stereo unspecified)	i	i	i	i	i
N#CCCN(C(=S)NC(=O)c1ccco1)c1ccccc1F	i	i	i	nt	i
CC(NC(=O)c1ccco1)c1nc(-c2ccc(Cl)cc2)no1 (stereo unspecified)	i	i	?	i	i
CCN(CC)c1ccc2cc(C(N)=O)c(=O)oc2c1	23	i	10µM	i	i
O=C(COC(=O)Cc1cccs1)Nc1ccc(OC(F)(F)F)cc1	nt	nt	i	nt	i
O=C(NCCCN1CCN(c2cccc(Cl)c2)CC1)C1CCC(=O)N1Cc1ccccc1Cl (stereo unspecified)	i	i	i	i	?
CCC(=O)Nc1sc(C(=O)Nc2ccccc2F)c(C)c1C(=O)OC	i	52.3	2.08µM	i	i
Cn1cc(/C=C(\C#N)C(=O)Nc2ncc(Cc3cccc(Cl)c3)s2)c2ccccc21	i	i	?	i	i
COc1ccccc1C1CCN(Cc2ccc(Cl)c(Cl)c2)CC1	i	i	?	i	nt
CC(=O)c1cccc(NC(=O)C(CC(C)C)NC(=O)C2CCCCC2)c1 (stereo unspecified)	i	i	i	nt	5.9µM
Cc1cc(C)c(OCC(=O)OCC(=O)NC2CCC(C)CC2)c(C)c1 (stereo unspecified)	nt	nt	i	nt	i
Nc1ccccc1NC(=O)NC(=O)c1ccccc1	41.1	nt	i	i	i
O=C(CCc1nnc(-c2ccccc2)o1)NCc1c(F)cccc1F	i	i	13µM	i	i
CCOC(=O)N1CCN(Cc2nc(-c3cccs3)no2)CC1	30	81	?	i	i
O=C(Nc1ccc(N=Nc2ccccc2)cc1)c1ccc(Cl)cc1Cl	i	i	i	i	i
O=C(c1cccc(Cl)c1)N1CCCC(c2ccc(Cl)cc2)=N1	i	i	3.7µM	i	?
C[C@H](NC(=O)[C@H]1N2C(=O)c3ccccc3C2SC1(C)C)C(=O)N1CCCCC1 (stereo partly specified)	i	i	i	i	i
OCC(O)C(O)C(O)C(O)c1nc2ccccc2[nH]1 (stereo unspecified)	i	i	?	nt	i
O=C1NC(=O)C(=Cc2ccc3ccccc3c2)C(=O)N1	i	i	?	i	i
SMILES	CHX counter	Shiga inhibitor	Pf growth 96h	NS1 inh	Pf growth 48h
O=C(CSc1nnc(COc2ccccc2)o1)NCCc1ccccc1	i	i	i	i	i
Cc1ccc(NC(=O)NCc2ccc3c(c2)OCO3)cc1C	23.4	42.9	i	i	i
C(=C\c1cc(/C=C/c2ccccc2)ncn1)/c1ccccc1	70.8	82.2	?	i	i
O=C(COc1ccccc1Cl)NC(=O)NC1CCCCC1	nt	nt	i	nt	i
Cc1cccc(Cc2cnc(NC(=O)c3ccc(C)o3)s2)c1	35	71	i	i	nt
CC(C)CN1CCC(Oc2cccc(C(=O)NCCc3ccccc3)c2)CC1	27	60	i	i	i
CCCCCCCN1C2=NCCCN2c2ccccc21	i	i	i	i	2.94µM
CC1CCCCN1CCCNC(=O)c1ccc(NC(=O)C2=CSCCO2)cc1 (stereo unspecified)	i	i	?	i	i
CCCCN(C)C(=S)Nc1ccc(Oc2ccccc2)cc1	21.8	i	i	i	i
CCC(C)[C@H](NC(=O)[C@@H]1Cc2c([nH]c3ccccc23)C2c3ccccc3C(=O)N21)C(=O)NCC1CCCO1 (stereo partly specified)	i	i	?	i	i
O=Cc1c(NC2CCCCC2)c2ccccc2[nH]c1=O	i	i	?	i	i
COc1cccc(NC(=O)c2ccn(C)n2)c1	40.7	71.6	i	i	i
